In ChEMBL document CHEMBL4513216, “Probing the Open Global Health Chemical Diversity Library for Multistage-Active Starting Points for Next-Generation Antimalarials” (ACS Infect Dis, 2020):
Out of some 69,000 compounds screened, about 8,600 (12%) showed an effect of 50% or more. Only a selection was taken, and strong results are over-represented in it overall.

Test system: Plasmodium berghei
Experiment: Screen against P. berghei liver stage (PbLuc), transformed with Luciferase, at 10uM
Type: functional, HepG2
Settings: tested at 10 uM

Structure (SMILES) | INHIBITION
O=C(c1ccco1)N1CCCC2(CN(Cc3ccoc3)CCO2)C1 (configuration not stated) | -8.25%
CN(Cc1ccccc1-n1cccn1)C[C@@H]1CCCN2CCCC[C@H]12 | 40.7%
O=C(c1cscn1)N1CCC2(COc3ncccc3S(=O)(=O)N2)C1 (configuration not stated) | 48.2%
Cc1nc(C2CCCN2C(=O)Cn2cncn2)no1 (configuration not stated) | -14%
Cc1ccc(C(=O)N2CCN(Cc3ccccc3)CC2)n1C | 27.6%
CN(Cc1ccc(-n2cccn2)cc1)CC1CCCN1c1cccnn1 (configuration not stated) | 9.64%
Cc1ccc(C(=O)N2CCO[C@H]3[C@H](OCCN(C)C)CC[C@@H]32)o1 | -26.1%
CC(Cn1cccn1)NC(=O)N(C)Cc1cnn(C)c1 (configuration not stated) | 22.6%
c1cncc(-c2ccc3c(c2)CCC32CCNCC2)c1 | 57.1%
CC(C)Nc1nc2c(cc1C(=O)NCC1CC1)CCN(C)CC2 | 34.1%
Clc1cccc(C(CNCc2ccccn2)N2CCOCC2)c1 (configuration not stated) | 53.9%
CC(=O)N1CCCN(C(=O)NC(C)Cn2ccnc2)CC1 (configuration not stated) | 24.2%
Cc1nccn1-c1ccc(CNC(=O)c2ccc[nH]2)cn1 | 10.5%
CC(C)(CO)Nc1c(NCc2ccccn2)c(=O)c1=O | 6.34%
CC1CCCN(C(=O)CCc2cccnc2)C1 (configuration not stated) | 20.9%
O=C(CN1CCOC(Cn2cccn2)C1)Nc1cccnc1 (configuration not stated) | 10.7%
CS(=O)(=O)N1CCC(C(=O)NC(Cc2ccsc2)c2cccnc2)CC1 (configuration not stated) | 47.1%
Cc1cc(-c2cnc(N3CCN(C)CC3)nc2C(C)C)on1 | 47.95%
COCCC(=O)N1CCC2(CN(Cc3cccc(F)c3)C2)C1 | 4.27%
Cc1ncc(CN(C)c2nc3c(cnn3C(C)(C)C)c(=O)[nH]2)s1 | 30.8%
COc1cc(N2C[C@H]3CN(Cc4ccccn4)C[C@H]3C2)ncn1 | 85.6%
O=C(O)c1ccc(N2CCC(Oc3ccc(Cl)cc3)CC2)nc1 | 29.4%

Structure (SMILES) | INHIBITION
COCCn1cc2c(n1)C(CNS(C)(=O)=O)OCC2 (configuration not stated) | -31%
COCCC1COC2(CCN(C(=O)c3ccco3)CC2)C1 (configuration not stated) | 29.6%
CCN(CC)CCCNc1nccc(-c2cn(C)nc2C)n1 | 43.9%
CCN(C(=O)c1ccc2nnc(C3CCN(CCOC)C3)n2c1)C(C)C (configuration not stated) | 34%
O=C(c1cnccn1)N1CCC2(CC1)CC(Oc1ccccc1)CO2 (configuration not stated) | 41.3%
O=C(Cc1cccc(F)c1)N1C[C@H]2CN(Cc3ccccn3)C[C@H]2C1 | 9.97%
CCOCCN1CCN(CC(O)c2ccc(OC)cc2)CC1 (configuration not stated) | -9.39%
CC(C)c1nc(CN(C)C2CCN(CCS(C)(=O)=O)C2)no1 (configuration not stated) | 33.7%
Cc1cnc(N2CCC(OCCN3CCCCC3)C2)nc1C (configuration not stated) | 54.5%
Cc1nc(CN(C)c2nc3c(cnn3C(C)(C)C)c(=O)[nH]2)cs1 | 36.2%
CCN1Cc2ccccc2CC2(CCN(C(=O)N(C)C)CC2)C1=O | 36.5%
Cc1noc([C@H]2C[C@@H]3CCN(C(=O)C4CCOCC4)C[C@H]3O2)n1 | 41.5%
CC(C)CCC(C)NC(=O)c1ccc(OCC(N)=O)cc1 (configuration not stated) | -36.5%
COc1ccc(C(=O)Nc2c(C)nc3cccc(C)n3c2=O)cc1 | 31.7%
CN(CCc1ccncc1)C(=O)C1CSCN1C(=O)CC(C)(C)C (configuration not stated) | -23.8%
c1ccc(-c2cc(CN3CCc4cncnc4C3)on2)cc1 | -28%
CN1CCN2C[C@@H](CO)[C@H](c3ccccc3)[C@H]2C1 | 17.7%
Cc1cc(CN(C)C(=O)c2ccc(Cl)c(N3CCCC3=O)c2)no1 | -11.4%
CSCCC(=O)N1CCc2c(ncnc2N2CCOCC2)C1 | -103%
CS(=O)(=O)N1CCC(CNC(=O)c2cnccn2)CC1 | 43.8%
Cc1noc(C2CCCN(C(=O)c3cncc(Br)c3)C2)n1 (configuration not stated) | -27.8%
CO[C@H]1CCN(S(=O)(=O)c2cccs2)[C@H]1Cc1cccnc1 | -5.05%

Structure (SMILES) | INHIBITION
c1cnc(N2CCOCC3(CCCN(CC4CCOCC4)C3)C2)nc1 (configuration not stated) | -4.88%
c1cncc(-c2ccc3c(c2)CCC32CCN(Cc3nccs3)CC2)c1 | 57.1%
Cc1cccc(N2CCN(CCNC(=O)C(C)n3cncn3)CC2)c1 (configuration not stated) | 55.5%
CC(C)c1cc(N2CC[C@H](F)C2)n2nccc2n1 | 65.7%
COc1ccc(NCCC(=O)NCc2cccnc2N(C)C)cc1 | -14.9%
COc1c(C)cnc(CSc2nnc(NC3CC3)s2)c1C | 57.7%
Cc1noc(C)c1CNC(=O)Nc1ccc(N2CCOC2=O)cc1 | 13.9%
Cc1cn[nH]c1C1CCCCN1C(=O)CCc1c(C)n[nH]c1C (configuration not stated) | 33.7%
CCSCCn1cc(-c2ncc[nH]2)nn1 | 59.1%
O=C1NCCN1C1CCN(CCOc2ccccc2F)CC1 | 63.85%
Cc1ccc(CN2CC[C@H]3C[C@H](C(=O)N4CCCO4)O[C@@H]3C2)o1 | 38.5%
CC(=O)N1N=C(Cc2ccccc2)OC1C(=O)NCC(C)C (configuration not stated) | -21.1%
Cc1cc(C)n(CCC(=O)N2CCCC(n3cncn3)C2)n1 (configuration not stated) | 64.7%
Cc1nn(C)c(N2CCOCC2)c1CNCc1ccccc1CO | -25.9%
CC(C)c1nc(CN(CC(N)=O)C(C)C)cs1 | 31.8%
CC(=O)N1CCN(C(=O)CCNc2snc(Cl)c2C#N)CC1 | -27%
COc1ccc(C(C)N2CCC(NS(C)(=O)=O)CC2)cc1Cl (configuration not stated) | 57.3%
COc1ncccc1C(=O)N1C[C@@H]2COC[C@]2(CN(C)C)C1 | -35.2%
NC1CCCN(Cc2cccc(C(F)(F)F)c2)C1=O (configuration not stated) | 57.2%
COCc1ccccc1NC(=O)[C@@H]1CCCN1C(=O)c1ccco1 | 39.2%
c1cnc(NC2COC3(CCN(Cc4nccs4)CC3)C2)cn1 (configuration not stated) | 42.7%
OC1(CN2CCCC2)CCCN(c2ncnc3[nH]cnc23)C1 (configuration not stated) | 13.9%

Structure (SMILES) | INHIBITION
Cc1nc2sccn2c1CN(CCCN(C)C)Cc1ccccn1 | -12.5%
CCc1nc(N2CCN(c3ncccc3C#N)CC2)c2cnn(C)c2n1 | 53.7%
Cc1cccc(S(=O)(=O)N2CCC3(CC2)CC(N(C)C)CO3)c1 (configuration not stated) | 72%
Cn1c(Cn2ccnc2)nnc1C1CCN(C(=O)c2cccnc2)CC1 | -27.4%
Cc1cc(NC(C)c2nncn2C2CCCC2)n2nc(C)c(C)c2n1 (configuration not stated) | 32.1%
COCC(=O)N1CCCC(COc2ccccc2C)C1 (configuration not stated) | -4.37%
O=C(CO)N1CCCC(N2CCN(c3ccccc3F)CC2)C1 (configuration not stated) | 65.6%
Cn1ccnc1CN1CCC2(CC1)CCN(c1cncnc1)C2=O | 8.93%
Cc1ccc2c(c1)CCC21CCN(C(=O)CO)CC1 | 10.1%
Cc1noc(C)c1-c1nc(C2CCCNC2)ccc1CO (configuration not stated) | -15.3%
Cc1cc(NC(=O)c2nc(N3CCCC3)ncc2Cl)nc(C(C)C)n1 | 66.8%
O=C(CC1CC1)N1C[C@@H](O)[C@H](N2CCN(c3ccccc3)CC2)C1 | 30.25%
Nc1nc(O)cc(N2CCC(c3cc(Cc4ccccc4)n[nH]3)CC2)n1 | 47%
Cc1ccc(CN2Cc3nnn(C)c3C(COCc3ccccn3)C2)s1 (configuration not stated) | -37.9%
OC(CN1CCN(Cc2ccc(F)cc2)CC1)C1CC1 (configuration not stated) | -0.113%
CC[C@@H]1N(Cc2ccsc2)CCC[C@]12CCC(=O)N2C | 23.2%
CC(NC(N)=O)C(=O)N(C)CCCc1cc(-c2ccccc2)no1 (configuration not stated) | 0.375%
O=c1[nH]c2cn(-c3cccc(F)c3)c(=O)n2n1Cc1ccccc1Cl | 20.6%
CN(C)CCO[C@H]1CN(C(=O)c2ccc[nH]2)[C@@H]2COC[C@H]12 | 7.65%
COc1ccc(N(C(=O)Cc2ccc(C)nc2)C(C)C)cc1F | -75%
CN(C)C(=O)COC1COC2(CCN(CC3CCOCC3)CC2)C1 (configuration not stated) | 12.2%
CC(C)c1ccc(CN2CCC3(CCCN(c4nncs4)C3)C2)cc1 (configuration not stated) | 60.4%

Structure (SMILES) | INHIBITION
Cc1nc(-c2ccnc(N3CCNCC3)n2)no1 | -17%
O=C(NCC1CCOCC1)[C@H]1C[C@@H]2CCN(c3nncs3)C[C@@H]2O1 | 24.3%
Cc1ccc(C(=O)NCC(O)c2ccc(F)c(F)c2)c(=O)[nH]1 (configuration not stated) | 26.6%
COc1ccc(CCN(C)C(C(=O)O)c2ccc(F)c(C)c2)cc1OC (configuration not stated) | 16.7%
COCC[C@]1(O)CCN(C(=O)CCn2c(C)cccc2=O)C[C@H]1C | 1.94%
Cc1nc(CN2CCC(N(C)Cc3nnc(C4CC4)n3C)C2)oc1C (configuration not stated) | 16.8%
COc1cc2[nH]c(C(=O)O)cc2c(OC)c1C | -13.1%
Cc1ccnc(C2CN(Cc3ccc(-c4ccccc4C(=O)O)o3)C2)n1 | 14.35%
CNC(=O)C(C)(C)N(C)C(=O)c1cc(COc2ccccc2OC)[nH]n1 | -4.23%
Cc1noc(C2CCCCN2C(=O)NC2CCCC2)n1 (configuration not stated) | -43.4%
COc1cccc(Cn2ncnc2CCC(C)N2CCN(C)CC2)c1 (configuration not stated) | 72%
CCc1csc(CNc2nc3c(s2)c(C)nn3C)n1 | 65.7%
NC(=O)c1c(NC(=O)CCC(=O)O)sc2c1CCc1ccccc1-2 | -13%
Cc1n[nH]cc1CNC(=O)Nc1cccc(OCC(F)(F)F)c1 | 60.3%
CC(C)n1cnc2c1C(C(=O)N1CCOCC1)N(CC1CC1)CC2 (configuration not stated) | -49.1%
O=C(CC1CC1)N1CCCC2(CCC(=O)N2CC2CC2)CC1 (configuration not stated) | 6.27%
O=C1Nc2ccccc2C12CCN(c1nccs1)CC2 | -15.9%
CN1CCN(S(=O)(=O)c2ccc(Sc3nccn3C)nc2)CC1 | 46.1%
COCCN1CC(C(=O)N(C)Cc2csc(C)n2)CC1=O (configuration not stated) | 57.8%
